From PubChem BioAssay (NCI)
Compounds without any hit were thinned out: in the full panel of roughly 79,000, 15% have a hit. Unmarked numbers belong to inactive results. Calls of active or inactive are those of the source. Cut-off read from the data, not from the text of the source: active = growth inhibition above about 70%; inactive = the rest.

Experiments:
[1] = NCI Yeast Anticancer Drug Screen. Data for the rad52 strain (AID 147);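 note: 0% = growth of vehicle-treated control cultures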; conditions: S. cerevisiae rad52 mutant growth inhibition, stronger effect = higher value
In short: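 Genetically altered yeast (DNA damage repair defect) treated with compound; inhibition calculated relative to vehicle.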

[2] = NCI Yeast Anticancer Drug Screen. Data for the wt1 strain (AID 149);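 note: 0% = growth of vehicle-treated wt1 cultures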; conditions: S. cerevisiae wt1 strain (SPY 50644) growth inhibition, stronger effect = higher value
In short: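 Compounds are added to wt1 yeast cultures. Growth is then measured. Inhibition is expressed relative to vehicle-treated controls.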

[3] = NCI Yeast Anticancer Drug Screen. Data for the rad50EPP+ strain (AID 151);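 note: 0% = growth of vehicle-treated control cultures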; conditions: S. cerevisiae rad50 mutant strain, stronger effect = higher value
In short: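 Strain rad50EPP+; compound exposure; % growth inhibition vs vehicle.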

[4] = NCI Yeast Anticancer Drug Screen. Data for the mgt1 strain (AID 153); conditions: S. cerevisiae mgt1 mutant growth inhibition, stronger effect = higher value
In short: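 Read-out: yeast growth inhibition vs vehicle control. Strain mgt1, drawn from a panel altered in DNA damage repair or cell cycle control.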

[5] = NCI Yeast Anticancer Drug Screen. Data for the rad50 strain (AID 155);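 note: 0% = growth of vehicle-only cultures of the same strain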; conditions: S. cerevisiae rad50 strain growth inhibition, stronger effect = higher value
In short: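 Inhibition values express reduced yeast growth in compound-treated cultures relative to vehicle-treated controls.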

[6] = NCI Yeast Anticancer Drug Screen. Data for the mec2-1 strain (AID 157); conditions: S. cerevisiae mec2-1 strain, stronger effect = higher value
In short: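 Cells of the genetically defined mec2-1 yeast strain are incubated with test compound. Inhibition of growth is calculated against vehicle-treated controls.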

[7] = NCI Yeast Anticancer Drug Screen. Data for the rad14 strain (AID 159);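 note: 0% = growth of vehicle-treated control cultures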; conditions: S. cerevisiae rad14 strain growth inhibition, stronger effect = higher value
In short: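 A mutant yeast strain defective in DNA damage repair is treated with compound; inhibition of its growth is scored against untreated, vehicle-exposed cultures.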

[8] = NCI Yeast Anticancer Drug Screen. Data for the sgs1 mgt1 strain (AID 161);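 note: 0% = growth of cultures given vehicle only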; conditions: S. cerevisiae sgs1 mgt1 strain, stronger effect = higher value
In short: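 Genetically altered yeast, compound exposure, growth inhibition relative to vehicle.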

[9] = NCI Yeast Anticancer Drug Screen. Data for the CLN2oe strain (AID 163);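 note: 0% = growth of vehicle-only control cultures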; conditions: S. cerevisiae CLN2oe strain, stronger effect = higher value
In short: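 Strain altered in cell-cycle control, incubated with compound; growth compared to solvent-treated controls.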

[10] = NCI Yeast Anticancer Drug Screen. Data for the cln2 rad14 strain (AID 165);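 note: 0% = growth equal to vehicle treated cultures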; conditions: S. cerevisiae cln2 rad14 strain, stronger effect = higher value
In short: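 The screen exposed genetically defined yeast (cln2 rad14) to test compounds and scored growth inhibition relative to vehicle-treated controls.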

[11] = NCI Yeast Anticancer Drug Screen. Data for the bub3 strain (AID 167); conditions: S. cerevisiae bub3 mutant strain, stronger effect = higher value
In short: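 Steps: expose the mutant yeast strain to compound; grow alongside vehicle-treated cultures; measure growth; express inhibition against the vehicle cultures.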

[12] = NCI Yeast Anticancer Drug Screen. Data for the wt2 strain (AID 169);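 note: 0% = growth of vehicle-treated yeast cultures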; conditions: S. cerevisiae wt2 strain growth inhibition, stronger effect = higher value
In short: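 Steps: yeast strain treated with compound; growth recorded; inhibition calculated relative to cultures given vehicle alone.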

[13] = NCI Yeast Anticancer Drug Screen. Data for the mlh1 strain (AID 171);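 note: 0% = growth of vehicle-treated control cultures of the same strain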; conditions: S. cerevisiae mlh1 strain growth inhibition, stronger effect = higher value
In short: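 Yeast screen: mutant strain plus compound, growth scored against vehicle control wells.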

[14] = NCI Yeast Anticancer Drug Screen. Data for the sgs1 strain (AID 173);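 note: 0% = growth of vehicle-only control cultures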; conditions: S. cerevisiae sgs1 mutant, stronger effect = higher value
In short: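 Inhibition of yeast growth served as the measure. The mutant strain was treated with each compound, and growth was normalised to cultures receiving vehicle alone.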

[15] = NCI Yeast Anticancer Drug Screen. Data for the mlh1 rad18 strain (AID 175); conditions: S. cerevisiae mlh1 rad18 strain growth inhibition, stronger effect = higher value
In short: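 Compound-treated yeast growth, normalised to vehicle controls. Strain bears defined DNA repair mutations.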

[16] = at 5.0 µM (retest, dose inferred, filed as 0.5)
[17] = at 50.0 µM (retest, dose inferred, filed as 5.0)

Structure (SMILES): O=[N+]([O-])c1cccc2nc3ccccc3c(NCCC[N+]3([O-])CCCCC3)c12
- growth inhibition ([1]; at 1.2 µM): 20%
- growth inhibition ([1]; at 3.7 µM): 47%
- growth inhibition ([1]; at 11.0 µM): 80% (active)
- growth inhibition ([1]; at 33.0 µM): 90% (active)
- growth inhibition ([1]; at 100.0 µM): 94% (active)
- growth inhibition ([2]; at 1.2 µM): 1%
- growth inhibition ([2]; at 3.7 µM): 2%
- growth inhibition ([2]; at 11.0 µM): 4%
- growth inhibition ([2]; at 33.0 µM): 15%
- growth inhibition ([2]; at 100.0 µM): 46%
- growth inhibition ([3]; at 1.2 µM): 10%
- growth inhibition ([3]; at 3.7 µM): 36%
- growth inhibition ([3]; at 11.0 µM): 77% (active)
- growth inhibition ([3]; at 33.0 µM): 93% (active)
- growth inhibition ([3]; at 100.0 µM): 96% (active)
- growth inhibition ([4]; at 1.2 µM): 0%
- growth inhibition ([4]; at 3.7 µM): 1%
- growth inhibition ([4]; at 11.0 µM): 5%
- growth inhibition ([4]; at 33.0 µM): 7%
- growth inhibition ([4]; at 100.0 µM): 56%
- growth inhibition ([5]; at 1.2 µM): 4%
- growth inhibition ([5]; at 3.7 µM): 16%
- growth inhibition [5, 16]: 67%
- growth inhibition ([5]; at 11.0 µM): 47%
- growth inhibition ([5]; at 33.0 µM): 82% (active)
- growth inhibition [5, 17]: 93% (active)
- growth inhibition ([5]; at 50.0 µM): 81.3% (active)
- growth inhibition ([5]; at 100.0 µM): 91% (active)
- growth inhibition ([6]; at 1.2 µM): 1%
- growth inhibition ([6]; at 3.7 µM): 8%
- growth inhibition [6, 16]: 39%
- growth inhibition ([6]; at 11.0 µM): 35%
- growth inhibition ([6]; at 33.0 µM): 86% (active)
- growth inhibition [6, 17]: 98% (active)
- growth inhibition ([6]; at 50.0 µM): 96% (active)
- growth inhibition ([6]; at 100.0 µM): 96% (active)
- growth inhibition ([7]; at 1.2 µM): 6%
- growth inhibition ([7]; at 3.7 µM): 28%
- growth inhibition ([7]; at 11.0 µM): 86% (active)
- growth inhibition ([7]; at 33.0 µM): 95% (active)
- growth inhibition ([7]; at 100.0 µM): 98% (active)
- growth inhibition [8, 16]: 78% (active)
- growth inhibition [8, 17]: 96% (active)
- growth inhibition ([8]; at 50.0 µM): 93.5% (active)
- growth inhibition ([9]; at 1.2 µM): -2%
- growth inhibition ([9]; at 3.7 µM): -5%
- growth inhibition ([9]; at 11.0 µM): 46%
- growth inhibition ([9]; at 33.0 µM): 85% (active)
- growth inhibition ([9]; at 100.0 µM): 94% (active)
- growth inhibition [10, 16]: 95% (active)
- growth inhibition [10, 17]: 98% (active)
- growth inhibition ([10]; at 50.0 µM): 97.1% (active)
- growth inhibition ([11]; at 1.2 µM): -13%
- growth inhibition ([11]; at 3.7 µM): -8%
- growth inhibition [11, 16]: -4%
- growth inhibition ([11]; at 11.0 µM): 34%
- growth inhibition ([11]; at 33.0 µM): 82% (active)
- growth inhibition [11, 17]: 86% (active)
- growth inhibition ([11]; at 50.0 µM): 38.7%
- growth inhibition ([11]; at 100.0 µM): 87% (active)
- growth inhibition ([12]; at 1.2 µM): 0%
- growth inhibition ([12]; at 3.7 µM): 6%
- growth inhibition ([12]; at 11.0 µM): 25%
- growth inhibition ([12]; at 33.0 µM): 85% (active)
- growth inhibition ([12]; at 100.0 µM): 96% (active)
- growth inhibition ([13]; at 1.2 µM): 0%
- growth inhibition ([13]; at 3.7 µM): 2%
- growth inhibition ([13]; at 11.0 µM): 8%
- growth inhibition ([13]; at 33.0 µM): 28%
- growth inhibition ([13]; at 100.0 µM): 66%
- growth inhibition ([14]; at 1.2 µM): 40%
- growth inhibition ([14]; at 3.7 µM): 70% (active)
- growth inhibition ([14]; at 11.0 µM): 84% (active)
- growth inhibition ([14]; at 33.0 µM): 91% (active)
- growth inhibition ([14]; at 100.0 µM): 93% (active)
- growth inhibition [15, 16]: 84% (active)
- growth inhibition [15, 17]: 98% (active)
- growth inhibition ([15]; at 50.0 µM): 94.4% (active)
